In PubChem BioAssay (Tox21):
Several values for one entry are separate records, joined by “and”; a condition that tells them apart may be missing. Equal values may be shown once. Records with an inconclusive call do not appear. Activity calls are given as the source filed them. Calls come from the whole dose curve; as a rule, active = well fitted curve in the direction sought with a large enough effect in the repeat runs; inconclusive = weak or mixed curves; inactive = no such curve, though single readings can be large; an effect the other way counts as inactive or inconclusive.

Assays:
[1] = A CellTox Green Cytotoxicity Assay to monitor cytotoxicity in HepG2 cells - 0 hour (AID 1224882); note: % is set by controls: 0 for no effect and ±100 for the full control effect; nearly all actives have a fitted effect of over 35% in size
In short: (§1)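 Cells and non-lytic dye reagent are dispensed together (600 HepG2 cells/well) and incubated 5 h before DMSO compound transfer. Kinetic fluorescence is then recorded in the same wells during 40 h at 37 C.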

[2] = A CellTox Green Cytotoxicity Assay to monitor cytotoxicity in HEK293 cells - 8 hour (AID 1224884); note: nearly all actives have a fitted effect of over 35% in size; note: potency is the fitted concentration of half-maximal effect; for cytotoxicity increase: % is set by controls: 0 for no effect and ±100 for the full control effect
In short: (§2)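 Cells (HEK293, 600/well) and dye reagent are dispensed together. After 5 h at 37 C, 23 nL compound is pinned in. Plates stay at 37 C for 40 h with fluorescence read at 0h, 8h, 16h, 24h, 32h and 40h.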

[3] = qHTS RealTime-Glo MT Cell Viability Assay in HepG2 cells - 16 hour (AID 1224885); note: nearly all actives have a fitted effect of over 50% in size; note: potency is the fitted concentration of half-maximal effect; for activity change, negative = cytotoxic: % is set by controls: 0 for no effect and ±100 for the full control effect
In short: (§3)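 Cells + NanoLuc/prosubstrate dispensed (600 cells/well) → 5 h at 37 C/5% CO2 → compounds in DMSO transferred → 40 h incubation at 37 C, luminescence read at 0, 8, 16, 24, 32, 40 h.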

[4] = qHTS RealTime-Glo MT Cell Viability Assay in HEK293 cells - 24 hour (AID 1224886); note: nearly all actives have a fitted effect of over 50% in size; note: potency is the fitted concentration of half-maximal effect; for activity change, negative = cytotoxicity: top concentration of the series differs between compounds; % is set by controls: 0 for no effect and ±100 for the full control effect
In short: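 Tox21 10K qHTS, HEK293, 600 cells/well, RealTime-Glo reagent co-dispensed with cells; 5 h preincubation, compound by pintool, 37 C, luminescence at 0–40 h.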

[5] = qHTS RealTime-Glo MT Cell Viability Assay in HEK293 cells - 8 hour (AID 1224887); note: nearly all actives have a fitted effect of over 50% in size; note: potency is the fitted concentration of half-maximal effect; for activity change, negative = cytotoxicity: top concentration of the series differs between compounds; % is set by controls: 0 for no effect and ±100 for the full control effect
In short: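 Real-time viability in HEK293: signal arises when living cells convert a prosubstrate for NanoLuc in the medium, so luminescence tracks viable cell number. Compound (23 nL, DMSO) added 5 h post-seeding; kinetic reads at 0–40 h, 37 C.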

[6] = A CellTox Green Cytotoxicity Assay to monitor cytotoxicity in HEK293 cells - 16 hour (AID 1224888); note: nearly all actives have a fitted effect of over 35% in size; note: potency is the fitted concentration of half-maximal effect
In short: as §2

[7] = qHTS RealTime-Glo MT Cell Viability Assay in HepG2 cells - 0 hour (AID 1224889); note: nearly all actives have a fitted effect of over 50% in size; note: potency is the fitted concentration of half-maximal effect
In short: as §3

[8] = qHTS assay to identify small molecule antagonists of the estrogen receptor alpha (ER-alpha) signaling pathway using the BG1 cell line in the presence of 0.1 nM 17-beta-estradiol - cell viability counter screen (AID 1259241); note: nearly all actives have a fitted effect of over 40% in size; note: potency is the fitted concentration of half-maximal effect
In short: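 CellTiter-Fluor read (30 min, 37C) on ER-alpha/ERE-luc VM7Luc4E2 cells; 22 hr compound treatment; agonist 0.1 nM E2 final; same-well multiplex.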

[9] = A CellTox Green Cytotoxicity Assay to monitor cytotoxicity in HepG2 cells - 8 hour (AID 1224890); note: nearly all actives have a fitted effect of over 45% in size; note: potency is the fitted concentration of half-maximal effect
In short: as §1

[10] = A CellTox Green Cytotoxicity Assay to monitor cytotoxicity in HepG2 cells - 32 hour (AID 1224883)
In short: as §1

CCCC(O)C(O)CO (stereo not drawn)
inactive: Potency [1] | Potency [2] | Potency [3] | Potency [4] | Potency [5] | Potency [6] | Potency [7] | Potency [8]

COc1cccc(CCc2ccccc2OCC(CN(C)C)OC(=O)CCC(=O)O)c1 (stereo not drawn)
inactive: Potency [1] | Potency [2] | Potency [3] | Potency [4] | Potency [5] | Potency [6] | Potency [7] | Potency [9] | Potency [8]

CC(C)CCOCCC(C)C
inactive: Potency [1] | Potency [2] | Potency [3] | Potency [4] | Potency [5] | Potency [6] | Potency [7] | Potency [9] | Potency [8]

C=C/C=C/C=C/CCCCC
inactive: cytotoxicity [1] -3.64% [at 15.8 µM] | cytotoxicity increase [2] -3.53% [at 15.8 µM] | activity change, negative = cytotoxic [3] -10.1% [at 15.8 µM] | activity change, negative = cytotoxicity [4] 13% [at 15.8 µM] | activity change, negative = cytotoxicity [5] -1.22% [at 15.8 µM] | activity change, negative = cytotoxicity [7] -16.9% [at 15.8 µM] | activity change, negative = cytotoxicity [8] -4.24% [at 19 µM]

CSc1c(Cl)c(Cl)c(Cl)c(Cl)c1Cl
inactive: Potency [1] | Potency [2] | Potency [3] | Potency [4] | Potency [6] | Potency [7] | Potency [9] | Potency [8]

CC(C)=C1CC[C@@H](C)CC1=O
inactive: Potency [1] | Potency [2] | Potency [3] | Potency [4] | Potency [5] | Potency [6] | Potency [8]

CC(C)(C)c1n[nH]c(=O)n(N)c1=O
inactive: Potency [1] | Potency [2] | Potency [3] | Potency [4] | Potency [6] | Potency [7] | Potency [9] | Potency [8]

Clc1cc(Cl)c(-c2c(Cl)c(Cl)cc(Cl)c2Cl)cc1Cl
inactive: Potency [1] | Potency [2] | Potency [3] | Potency [5] | Potency [9] | Potency [8]

Nc1cc(Cl)c([N+](=O)[O-])cc1O
inactive: Potency [1] | Potency [2] | Potency [3] | Potency [6] | Potency [7] | Potency [9]

COc1cc(C(=O)NS(=O)(=O)c2ccccc2C)ccc1Cc1cn(C)c2ccc(NC(=O)OC3CCCC3)cc12
inactive: Potency [1] | Potency [2] | Potency [3] | Potency [4] | Potency [5] | Potency [6] | Potency [7] | Potency [9] | Potency [8]

c1ccc(Nc2cccc3ccccc23)cc1
inactive: Potency [1] | Potency [2] | Potency [3] | Potency [4] | Potency [6] | Potency [9] | Potency [8]

O=C(NO)c1ccccc1
inactive: Potency [1] | Potency [3] | Potency [5] | Potency [7] | Potency [8]

Cc1cc2c(C(C)C)c(O)c(O)c(C=O)c2c(O)c1-c1c(C)cc2c(C(C)C)c(O)c(O)c(C=O)c2c1O
active: Potency [6] 16.9 µM
inactive: Potency [1] | Potency [7] | Potency [9] | Potency [8]

CC(C)C(=O)OCc1ccccc1
inactive: Potency [1] | Potency [3] | Potency [7] | Potency [8]

CC(O)C#CC(C)O (stereo not drawn)
inactive: Potency [1] | Potency [2] | Potency [5] | Potency [6] | Potency [7] | Potency [9]

Cc1nc(Nc2ncc(C(=O)Nc3c(C)cccc3Cl)s2)cc(N2CCN(CCO)CC2)n1
active: Potency [7] 23.9 µM
inactive: Potency [1] | Potency [2] | Potency [9]

CCOC(=O)[C@@](C)(N)Cc1ccc(O)c(O)c1
inactive: Potency [2] | Potency [3] | Potency [4] | Potency [6]

CCOB(OCC)OCC
inactive: Potency [1] | Potency [2] | Potency [3] | Potency [7] | Potency [9] | Potency [8]

CCCCCCC(C)Nc1ccc(Nc2ccccc2)cc1 (stereo not drawn)
inactive: Potency [1] | Potency [2] | Potency [6] | Potency [9] | Potency [8]
active: Potency [4] 21.9 µM | Potency [5] 19.5 µM

CC(C)OC(=O)c1cc(C(=O)OC(C)C)cc([N+](=O)[O-])c1
inactive: Potency [1] | Potency [3] | Potency [6] | Potency [7] | Potency [9] | Potency [8]

CCCCN(CCCC)CCC(O)c1cc2c(Cl)cc(Cl)cc2c2cc(C(F)(F)F)ccc12 (stereo not drawn)
inactive: Potency [1] | Potency [2] | Potency [4] | Potency [5] | Potency [6] | Potency [7] | Potency [9]

O=C(O)c1cccc(Cl)n1
inactive: Potency [1] | Potency [3] | Potency [7] | Potency [9] | Potency [8]

CNC(=O)c1cc(Oc2ccc(NC(=O)Nc3ccc(Cl)c(C(F)(F)F)c3)cc2)ccn1
active: Potency [4] 3.38 µM | Potency [5] 4.25 µM
inactive: Potency [1] | Potency [2] | Potency [6] | Potency [7] | Potency [9]

CCOC(=O)C1=C(C)NC(C)=C(C(=O)OCC)C1c1ccccc1/C=C/C(=O)OC(C)(C)C
active: Potency [7] 3.38 µM
inactive: Potency [1] | Potency [2] | Potency [4] | Potency [5] | Potency [6] | Potency [8]

NCCCCCCNCCCCCCN
inactive: Potency [1] | Potency [2] | Potency [4] | Potency [5] | Potency [6] | Potency [7] | Potency [9]

CC(=O)OC(OC(C)=O)c1ccc([N+](=O)[O-])o1
active: Potency [5] 39.6 µM | Potency [8] 55.4 µM
inactive: Potency [1] | Potency [2] | Potency [7] | Potency [9]

Cc1ccc(N)cc1O
inactive: Potency [1] | Potency [3] | Potency [5] | Potency [7]

C[C@]12CC[C@H]3C(=CCc4cc(O)ccc43)[C@@H]1CCC2=O
inactive: Potency [1] | Potency [2] | Potency [5] | Potency [6] | Potency [7] | Potency [9] | Potency [8]
active: Potency [4] 43.6 µM

COc1cc(C(C)C)c2c(c1)S(=O)(=O)N(COc1cc(=O)n3cccc(OCCN4CCCCC4)c3n1)C2=O
inactive: cytotoxicity [1] 2.15% [at 15.8 µM] | cytotoxicity increase [2] -6.14% [at 15.8 µM] | activity change, negative = cytotoxic [3] -16.4% [at 15.8 µM] | activity change, negative = cytotoxicity [7] -4.58% [at 15.8 µM] | cytotoxicity increase [9] 14.9% [at 15.8 µM]

CCOC(=O)N1CCC(=C2c3ccc(Cl)cc3CCc3cccnc32)CC1
inactive: Potency [1] | Potency [2] | Potency [6] | Potency [9] | Potency [8]
active: Potency [4] 21.9 µM and 16.9 µM | Potency [5] 21.9 µM

NC(=O)c1nc(-c2cccc(-c3cc(F)ccc3OCC(F)(F)C(F)(F)F)c2)n[nH]1
inactive: Potency [1] | Potency [2] | Potency [5] | Potency [6] | Potency [7] | Potency [8]

CCCCCCOc1ccc(O)cc1
inactive: Potency [1] | Potency [2] | Potency [6] | Potency [7] | Potency [8]
active: Potency [4] 0.0617 µM | Potency [5] 0.0617 µM | Potency [9] 24.5 µM

CCCCCCCC/C=C\CCCCCCCC(=O)N(C)CC(=O)O
active: Potency [2] 38.9 µM | Potency [6] 24.5 µM
inactive: Potency [1] | Potency [9]

CC(=O)OC1CCCCC1
inactive: Potency [1] | Potency [2] | Potency [4] | Potency [5] | Potency [6] | Potency [7] | Potency [9] | Potency [8]

N[C@@H](CSSC[C@H](N)C(=O)O)C(=O)O
inactive: cytotoxicity increase [2] 26.5% [at 0.29 µM] | activity change, negative = cytotoxic [3] 0.777% [at 0.29 µM] | activity change, negative = cytotoxicity [4] 9.89% [at 0.29 µM] | activity change, negative = cytotoxicity [5] 16.3% [at 0.29 µM] | activity change [6] 14.4% [at 0.29 µM, stronger effect = higher value] | activity change, negative = cytotoxicity [7] 0.0589% [at 0.29 µM] | activity change, negative = cytotoxicity [8] 0.433% [at 0.349 µM]

CCCSS/C(CCO)=C(\C)N(C=O)Cc1cnc(C)nc1N
inactive: Potency [1] | Potency [2] | Potency [3] | Potency [6] | Potency [9] | Potency [8]

CCC(C)c1cc([N+](=O)[O-])cc([N+](=O)[O-])c1OC(=O)OC(C)C (stereo not drawn)
active: Potency [5] 49 µM
inactive: Potency [1] | Potency [2] | Potency [6] | Potency [7] | Potency [9]

O=C1Nc2ccc(Cl)cc2[C@@](C#CC2CC2)(C(F)(F)F)O1
inactive: Potency [1] | Potency [7]
active: Potency [5] 23.9 µM

Clc1ccc(C(Cn2ccnc2)OCc2c(Cl)cccc2Cl)c(Cl)c1 (stereo not drawn)
inactive: Potency [2] | Potency [6] | Potency [8]
active: Potency [4] 16.9 µM

COC(=O)C1=C(C)NC(C)=C(C(=O)OCCCN2CCC(c3ccccc3)(c3ccccc3)CC2)C1c1cccc([N+](=O)[O-])c1 (stereo not drawn)
active: Potency [4] 10.7 µM | Potency [5] 16.9 µM
inactive: Potency [1] | Potency [2] | Potency [7] | Potency [9] | Potency [8]

COc1nccnc1CC(C)C
inactive: Potency [1] | Potency [2] | Potency [4] | Potency [6] | Potency [9] | Potency [8]

CC(C)(c1cc(Br)c(OCCO)c(Br)c1)c1cc(Br)c(OCCO)c(Br)c1
active: Potency [4] 12 µM
inactive: Potency [1] | Potency [2] | Potency [6] | Potency [7] | Potency [9] | Potency [8]

COCC(=O)O[C@]1(CCN(C)CCCc2nc3ccccc3[nH]2)CCc2cc(F)ccc2[C@@H]1C(C)C
active: Potency [10] 10.7 µM | Potency [3] 19 µM | Potency [4] 6.01 µM | Potency [5] 6.74 µM | Potency [6] 23.9 µM
inactive: Potency [2] | Potency [7] | Potency [8]

O=C(Nc1ccc(Cl)cc1)Nc1ccc(Cl)c(C(F)(F)F)c1
inactive: Potency [1] | Potency [2] | Potency [6] | Potency [7] | Potency [9] | Potency [8]

NCCCC(O)(P(=O)(O)O)P(=O)(O)O
inactive: Potency [2] | Potency [3] | Potency [4] | Potency [5] | Potency [6] | Potency [7] | Potency [8]

CN(C)CCCN1c2ccccc2CCc2ccccc21
inactive: Potency [1] | Potency [2] | Potency [3] | Potency [6] | Potency [9] | Potency [8]

O=C(Oc1ccccc1)c1cccc(C(=O)Oc2ccccc2)c1
inactive: Potency [1] | Potency [6] | Potency [7] | Potency [9] | Potency [8]
